According to ChEMBL document CHEMBL3988442, “University of Dundee, Small-Polar-MMV Screening Library” (2021):
Out of some 48,000 compounds screened, about 13,000 (27%) showed an effect of 50% or more. The list shows a part of the results.

The molecules below were run on Wolbachia pipientis (assay: Anti-Wolbachia Cell-Based Screen). Conditions: 5 µM.
Type: functional
Set-up: scale not given: in the data most compounds retested in dose-response had high values

Structure (SMILES)	Percent Effect
O=C1NCC2(CCCN(C(=O)c3ccc4c(c3)CCO4)C2)O1 (stereo not given)	16.66%
CCC/C=C/c1ccc(CN2CCCC2)cn1	-3.861%
CN(Cc1ccncc1)CC(c1cccs1)N1CCOCC1 (stereo not given)	-0.8027%
COCCN1CCC2(CCCN(C(=O)c3cncn3C)C2)CC1.O=C(O)C(F)(F)F	-17.89%
CCN(Cc1ccccn1)Cc1cc(Cl)ccc1OC	-5.315%
CC(C(=O)NCc1ccnc(N2CCCC2)c1)n1cncn1 (stereo not given)	-10.11%
CC1=C(c2ccc(C)cc2)S(=O)(=O)N=C1N1CCc2ccccc21	130.8%
Cc1ccccc1OCC(O)CN1CCC(Cn2cccn2)CC1 (stereo not given)	111.1%
CC(C)NC(=O)c1ccc2c(c1)nc1n2CCN(Cc2ccccc2)C1	112.9%
Cc1nn(C)c(C)c1CN(CCO)C(=O)C1COc2ccccc2C1 (stereo not given)	-4.476%
Cc1nc[nH]c1C(=O)N1CCCC2(CN(C)C(=O)O2)C1 (stereo not given)	-29.59%
CCCS(=O)(=O)N1CCc2onc(CNc3ncccn3)c2C1	6.344%
COc1ccc(CN2CCCN(c3cc(C(N)=O)ccn3)CC2)cc1	15.11%
O=C(O)C(F)(F)F.c1cncc(-c2ccc3c(c2)C2(CC3)CCN(c3nncs3)CC2)c1	7.623%
Cc1cc(Cl)ccc1C(=O)N1C[C@H](C2CC2)[C@@H](N)C1	-41.17%
CCN(Cc1cnn(C)c1)C(=O)c1cc2ccccc2c(=O)[nH]1	2.375%
COc1ccc(CCC(=O)Nc2ccncc2C)cc1	3.309%
Cc1nc2c(c(NCC(=O)NC(C)C)n1)Cc1ccccc1OC2	92.9%
COc1ccc(CNC(Cn2cncn2)c2ccccc2)cc1C (stereo not given)	-2.513%
Cc1n[nH]c(C)c1CCC(=O)NCC1CCOc2ccccc2C1 (stereo not given)	-7.064%
CCc1cc(N2CCN(c3cnccn3)CC2)n2nc(C)c(C)c2n1	6.49%
Cc1ccc(OCc2cccc(C(=O)N(C)CCC#N)c2)cn1	10.32%

Structure (SMILES)	Percent Effect
COc1ccc(-c2c[nH]c(C3CC(=O)N(CC(C)C)C3)n2)cc1 (stereo not given)	-5.236%
N#Cc1cc(S(N)(=O)=O)ccc1NC1CCc2c(F)cccc21 (stereo not given)	-10.31%
Cl.Cn1nc(C2CCCN(Cc3cc(F)cc(F)c3)C2)c2nccnc21 (stereo not given)	114.5%
COCC(=O)N1CCC(c2cc(-c3ccc(N)nc3)cc(C)n2)CC1	134.8%
CC(C)NC(=O)NC[C@H]1OC[C@@H](NCc2ccccc2O)[C@@H]1O	1.072%
CSCCC1c2nc[nH]c2CCN1Cc1ccccc1C#N (stereo not given)	-9.025%
CC(C)CC(=O)N1C[C@@H]2CCN(c3cnccn3)C[C@@H]2C1.O=C(O)C(F)(F)F	83.3%
CNc1cc2c(nn1)CCN(C(=O)c1coc(Br)c1)C2	117.2%
CN(CC(=O)N1CCCCC1c1nccs1)C1CC1 (stereo not given)	114.2%
Clc1ccc2[nH]c3c(c2c1)CCCC3c1nn[nH]n1 (stereo not given)	91.29%
CC(C)C(=O)NCC(=O)N(C)C1CCCN(C2Cc3ccccc3C2)C1 (stereo not given)	-0.79%
O=C(NCCc1c[nH]cn1)C1CCCN(C2CCOCC2)C1 (stereo not given)	-7.633%
CCCN(CC1CC1)C(=O)Nc1ccc(N2CCSCC2)cc1C	-17.78%
Oc1cc(CN2CCCCC2c2cccnc2)nc2c(F)cccc12 (stereo not given)	-16.88%
O=C1NCC(C(=O)Nc2ncc(Cc3ccc(F)cc3F)s2)N1 (stereo not given)	122.8%
Cc1nc(CN(C)C(=O)Nc2cccc(C)c2C)no1	98.94%
O=C(Cn1nnn(-c2cccs2)c1=O)N(CC1CCOC1)C1CC1 (stereo not given)	-6.322%
O=C(O)Cn1nc(C2CC2)c2c(-c3cccs3)ccnc21	125.7%
Cn1cc(Cl)c(C(=O)N2CCCN(C3Cc4ccccc4C3)CC2)n1	3%
Cc1cccc(Cc2cc(C)nc(C3CCCNC3)c2)c1 (stereo not given)	70.21%
Cc1cc(C)c2nc(CN3CC[C@@H](O)C3)cc(O)c2c1	-21.84%
CNC(=O)N1C[C@H]2CC[C@@]3(N=C(c4ccccc4)NC3=O)[C@H]2C1	-7.438%

Structure (SMILES)	Percent Effect
O=C(O)C(F)(F)F.O=C(O)CCC(=O)N1CCN(CC2CC2)c2ncccc2C1	-20.91%
O=C(NCCNc1ccc(C(F)(F)F)cn1)c1ccc(Br)cc1	145.4%
O=C1OCCN1CCCN1CCCC1c1ccc(O)cc1 (stereo not given)	-23.79%
Cc1ncc2c(n1)CCCC2NC(=O)c1ccncc1 (stereo not given)	4.921%
CC(=O)N1C[C@@H](F)[C@@H](OCc2nc3ccc(C#N)cc3[nH]2)C1	-0.3332%
Cc1ccc2c(c1)c(CNC(=O)C1CC(=O)N(C3CCCC3)C1)nn2C (stereo not given)	-26.6%
O=C(c1cnc2c(c1)CCC2)N1CCCC(CO)(CC2CC2)C1 (stereo not given)	-2.632%
Cc1ncc(CN2CCc3c(nc(-c4ccccn4)[nH]c3=O)C2)n1C	100.8%
Cc1ccc(N2CC[C@H](OCC3CC3)[C@@H]2Cc2cccnc2)nn1.O=C(O)C(F)(F)F	91.78%
CS(=O)(=O)NCC1(c2ccccc2Br)CC1	1.161%
CCS(=O)(=O)c1ccc(N2CCC(NC(=O)C3CCCCC3)CC2)cc1	14.13%
Cc1ccc2nc(CN(Cc3ccc(C#N)cc3)C(C)C)cc(=O)n2c1	-2.733%
NC(=O)CCC1CCCN(c2ccc3ccc(F)cc3n2)C1 (stereo not given)	91.08%
N#Cc1cccc(C(=O)N2CCn3c(Cn4cncn4)cnc3C2)c1	83.01%
Cc1ccc(CN(C)C(=O)CN2CCOC(Cn3cncn3)C2)o1 (stereo not given)	-4.818%
O=C(c1ccc2nncn2c1)N1CCCC1c1noc(C2CC2)n1 (stereo not given)	-1.94%
O=C(NCCCn1ccnc1)c1cccnc1OCC(F)(F)F	88.67%
CN1CCN(c2ncc3c(c2C(=O)O)CCN(C2CCOC2)C3)CC1.O=C(O)C(F)(F)F.O=C(O)C(F)(F)F (stereo not given)	2.308%
Cn1cccc(NC(=O)NCCOCc2ccccc2)c1=O	-14.44%
Cc1nc2sccn2c1C(=O)N1CCc2[nH]cnc2C1	-1.15%
Cc1ccc(C2CSCCN2C(=O)C2=CCCC2)o1 (stereo not given)	-12.79%
